Bioassay records as filed in PubChem.
SMN2 splice enh: SMN2 splice variant enhancement. HEK293 SMN2-luciferase splicing reporter, luminescence, 30-36 h. Potency, µM (titrated, usually from 46.1 µM), for inactives: at the highest dose activity change, positive = activation, actives largely listed as activators. actives 2.8% (n = 210,000). AID 1458; also: % of control where 0% means no effect; nearly all actives have a fitted effect of over 55% in size
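HEK293 cells carry an SMN2 […]–luciferase reporter in which exon 7 inclusion puts luciferase in frame. Cells were plated 10-12 h before compound addition, then incubated 30-36 h at 37C. ONE-Glo luminescence was read; sodium butyrate at 4.5 mM final served as control.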
ELG1 genotoxic: genotoxicity induction in ELG1-luciferase HEK293T cells; HEK293T ELG1-luciferase reporter, luminescence, 16 h; Potency, µM (doses to about 46 µM), for the others: at the highest dose activity change, positive = activation, most hits filed as activators; actives 1.3% (n = 330,000); AID 504466; also: % of control where 0% means no effect; nearly all actives have a fitted effect of over 60% in size
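Luminescence read-out: rising ELG1-luciferase signal, reflecting elevated ELG1 protein under genetic stress, flags genotoxic compounds. Cells were treated for 16 hr at 37 °C before ONE-Glo detection.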
FLuc modulator: inhibits or activates purified firefly luciferase, miR-21 counter-screen | P08659 | purified FLuc, Km substrates, luminescence inhibition | Potency, µM (highest dose often 57.5 µM), for the others: at the highest dose activity change, negative = inhibition, most hits filed as inhibitors | actives 6.9% (n = 360,000);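 also: plate controls were vehicle for no effect and reference inhibitor for full effect; nearly all actives have a fitted effect of over 55% in size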
Target sequence (P08659 whole entry, looked up): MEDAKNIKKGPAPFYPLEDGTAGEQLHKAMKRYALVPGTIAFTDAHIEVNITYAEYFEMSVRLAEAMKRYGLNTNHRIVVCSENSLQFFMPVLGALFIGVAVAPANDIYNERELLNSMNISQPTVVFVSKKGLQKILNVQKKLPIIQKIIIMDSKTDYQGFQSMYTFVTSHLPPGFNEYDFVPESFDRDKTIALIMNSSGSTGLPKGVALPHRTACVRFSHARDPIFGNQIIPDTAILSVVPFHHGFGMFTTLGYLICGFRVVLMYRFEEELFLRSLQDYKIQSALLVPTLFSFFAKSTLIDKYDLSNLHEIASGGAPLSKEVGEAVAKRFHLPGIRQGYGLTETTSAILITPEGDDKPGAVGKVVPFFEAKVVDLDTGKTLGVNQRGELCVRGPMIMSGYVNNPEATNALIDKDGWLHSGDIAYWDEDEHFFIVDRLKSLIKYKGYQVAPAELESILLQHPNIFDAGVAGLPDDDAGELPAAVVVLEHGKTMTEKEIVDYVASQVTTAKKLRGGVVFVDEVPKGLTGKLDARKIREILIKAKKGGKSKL
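Biochemical qHTS of compounds, final roughly 60 µM downward over six points, against 10 nM purified firefly luciferase using Km concentrations of substrates (10 uM D-luciferin, 10 uM ATP) in Tris acetate pH 7.5 buffer; luminescence output.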
Rab9 prom act: activators of Rab9 promoter; Huh7 Rab9 promoter-luciferase reporter, luminescence, 24 h; Potency, µM (series often up to 9.22 µM), for the others: at the top dose activation, negative = inhibition, most hits filed as activators; actives 2.8% (n = 320,000); AID 485297; also: % of control where 0% means no effect; nearly all actives have a fitted effect of over 60% in size
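Promoter activation is measured as luciferase luminescence in Huh7 cells stably transfected with a Rab9 promoter–luciferase construct, following 24 h compound exposure at 37 °C and 10 min reagent incubation at ambient temperature.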
NPC1 prom act: activators of NPC1 promoter; Potency, µM (doses to about 9.22 µM), for inactives: at the top dose activation, hits mostly activators; AID 485313; actives 2.4% (n = 320,000); Huh7 NPC1 promoter luciferase reporter, 24 h; also: % of control where 0% means no effect; nearly all actives have a fitted effect of over 60% in size
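Luminescence from an NPC1 promoter-driven luciferase reporter in stably transfected Huh7 cells was measured after 24 h compound treatment at 37 °C, followed by 10 min ambient incubation with luciferase detection reagent.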
ELG1 DNA repair: ELG1-dependent DNA repair inhibition; actives 2.3% (n = 330,000); AID 504467; HEK293T ELG1-luciferase reporter, luminescence, 16 h; DNA damage induced by 5-fluorouridine; Potency, µM (highest dose often 46.1 µM), for inactives: top-dose activity change, negative = inhibition, most hits filed as inhibitors; also: % is scaled to controls: 0 for no effect and ±100 for the full control effect; nearly all actives have a fitted effect of over 55% in size
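Cells (2,000 per well) received 5-fluorouridine plus test compound or DMSO and were incubated 16 hr at 37 °C, 5% CO2. Luciferase activity was read by luminescence 30 min after ONE-Glo addition; signal suppression marked inhibition of damage-induced ELG1 function.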
An asterisk follows results filed as active; ? = inconclusive; · = no result shown; [ ] = remark or other dose. Most compounds without a hit are left out; they make up all but 9.2% or so of the library. Calls follow the shape of the dose curve; as a rule, active = well fitted curve in the direction sought with a large enough effect; inconclusive = small, poorly fitted or top-dose-only effect, or another doubt; inactive = no such curve, though single readings can be large; an effect the other way counts as inactive or inconclusive. Potency is read from the fitted curve at half-maximal effect.

SMILES | SMN2 splice enh | ELG1 genotoxic | FLuc modulator | Rab9 prom act | NPC1 prom act | ELG1 DNA repair
CCOc1cccc(CN2CCCC(C(=O)c3cc(Cl)ccc3OC)C2)c1O (stereo unspecified) | · | -13% | -1% | 8% | -1% | ?
Cc1ccc(C(=O)OCC(=O)N2CCC(c3ccccc3)=N2)cc1 | · | 2% | · | · | · | 0%
CN(Cc1ccccc1)S(=O)(=O)c1ccc2[nH]c(=O)ccc2c1 | · | ? | 0% | 1% | -1% | ?
Cc1ccc(-n2cc(CN3CCCN(C=O)CC3)c(-c3ccc(F)cc3)n2)cc1 | · | -1% | ? | -3% | -4% | 23µM*
Cc1ccc(OCC(=O)Nc2ccc3c(c2)OCCO3)cc1C | -17% | ? | 17µM* | 14% | 6% | ?
COc1ccc(S(=O)(=O)N2CCN(C(=O)c3cc(-c4ccc(Br)cc4)n[nH]3)CC2)cc1OC | · | -6%[9.26 µM] | 3% | -9% | -15% | 23µM*
COc1ccc(NC(=O)Nc2ccccc2C(N)=O)cc1 | 10% | 7% | 5.4µM* | 1% | -6% | 5%
O=C(Nc1ccc(NC(=O)c2ccccc2F)cn1)c1ccco1 | · | ? | 1.9µM* | 0.56µM* | 0.32µM* | ?
COc1ccc(NC(=O)/C=C/c2ccco2)cn1 | 13µM* | ? | 21µM* | 4µM* | 3.2µM* | ?
C=CCOc1ccccc1CN1CCCC(CCC(=O)N(C)CCc2ccccn2)C1 (stereo unspecified) | · | -1% | 2% | 13% | 2% | 1%
O=C(NCc1ccccc1)Nc1cccn(Cc2ccccc2Cl)c1=O | -39% | 7% | 8.5µM* | -18% | -14% | ?
O=C(Nc1ccc2[nH]c(=S)sc2c1)c1ccccc1 | 11µM* | ? | ? | ? | 2.8µM* | ?
O=C(Nc1ccc2nc(-c3ccccc3)[nH]c2c1)c1ccco1 | 16µM* | ? | 11µM* | ? | ? | ?
CSc1ccccc1C(=O)N1CCCC(CCC(=O)NCc2ccc(F)c(F)c2)C1 (stereo unspecified) | · | -1% | 1% | 0% | 0% | ?
COc1ccc(C(=O)NNC2=NCCCCC2)cc1 | 12% | 0% | 3% | -9% | 0% | -1%
COc1ccc(C2CC2/C(C)=N/OC(=O)c2cccs2)cc1 (stereo unspecified) | 11% | 1% | 24µM* | 0% | 0% | ?
Cc1cc(=O)oc2cc(NC(=O)c3ccccc3C(=O)O)ccc12 | · | -3% | 11µM* | -2% | 2% | 4%
COc1ccccc1N1CCN(/N=C/c2cccc(OC)c2O)CC1 | 25µM* | ? | 7.6µM* | ? | ? | ?
COc1cc(S(=O)(=O)N2CCOCC2)ccc1NC(=O)COC(=O)COc1ccccc1 | 10% | 3% | -1% | -3% | -3% | -2%
CCOc1ccc(C(=O)NNC(=O)CCNC(=O)c2ccco2)cc1OC | · | 2% | -2% | 0% | -3% | 17%
Cc1ccc2nc(-c3cccc(Br)c3)cc(C(=O)NCC3CCCO3)c2c1 (stereo unspecified) | · | -12% | ? | 3% | -5% | ?
Cc1ccc(C(=O)c2oc3ccccc3c2NC(=O)COc2ccccc2C)cc1 | 14% | · | 4% | · | · | ·
CN(C(=O)CSc1cn(CC(=O)N2CCCCCC2)c2ccccc12)c1ccccc1 | · | · | -2% | · | · | ·
Cc1ccc(C(=O)NCCc2ccccc2)cc1 | · | ? | 0.54µM* | 0.04µM* | ? | ?
COc1cc(SC)ccc1C(=O)Nc1ccc(Cl)cn1 | · | ? | 0.076µM* | 0.89µM* | 0.89µM* | ?
CN=c1scc(-c2cccs2)n1/N=C/c1ccc(O)c(O)c1O | 13µM* | ? | 1.7µM* | 0.79µM* | ? | ?
Cc1ccc(C)c(NC(=O)CCC(=O)NN=C2CCCC2)c1 | · | -7% | 4% | -4% | -1% | 8%
